Compound activity (PubChem BioAssay)
D3 ag: qHTS of D3 Dopamine Receptor Agonist: qHTS | D(3) dopamine receptor (Homo sapiens), P35462 | D3R DiscoveRx beta-arrestin cells, luminescence, 90 min | max activation, % | 410,000 tested, 0.58% active | AID 652048, 2013; in the data active means max activation above about 30%; further: 0% is about no effect
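Agonist mode: compounds and dopamine controls were applied to plated cells for 90 min at 37 degrees C after an overnight attachment at 1500 cells/well. Luminescent read-out followed 30 - 60 minutes at room temperature with DiscoveRx detection reagent.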
D1 antagonist: Antagonist of Human D 1 Dopamine Receptor: qHTS; D(1A) dopamine receptor (Homo sapiens), P21728; HEK293 TREx D1 cells, calcium flux, dopamine EC80; hits give low values; activity change, negative = inhibition, % at 10 µM; 360,000 tested, 3.2% active; AID 504652, 2011; in the data active means activity change below about -30%; further: on the % scale 0 is the no-effect control and ±100 the full control effect
Target sequence (P21728 whole entry, looked up): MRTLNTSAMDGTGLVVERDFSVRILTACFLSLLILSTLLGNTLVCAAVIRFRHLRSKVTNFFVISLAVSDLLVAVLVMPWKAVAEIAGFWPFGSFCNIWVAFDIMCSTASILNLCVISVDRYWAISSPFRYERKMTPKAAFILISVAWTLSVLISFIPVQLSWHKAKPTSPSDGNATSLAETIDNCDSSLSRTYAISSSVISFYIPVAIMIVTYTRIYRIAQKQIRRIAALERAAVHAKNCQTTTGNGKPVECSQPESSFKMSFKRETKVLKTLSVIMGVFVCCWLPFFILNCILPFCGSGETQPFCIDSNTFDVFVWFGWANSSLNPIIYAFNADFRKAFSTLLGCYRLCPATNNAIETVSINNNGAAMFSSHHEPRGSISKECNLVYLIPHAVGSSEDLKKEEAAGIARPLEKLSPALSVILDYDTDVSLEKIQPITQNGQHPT
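HEK293 T-REx cells expressing inducible, force-coupled D1 receptor; no-wash Ca dye, 30–90 min RT. Cmpd → 180 s read at 1 Hz → EC80 DA → 180 s read.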
D1 agonist: Allosteric Agonists of the Human D1 Dopamine Receptor: qHTS | D(1A) dopamine receptor (Homo sapiens), P21728 | HEK293 T-REx D1 cells, calcium flux, agonist mode | activation, % at 2 µM | 360,000 tested, 1% active | AID 504660, 2011; in the data active means activation above about 30%; further: 0% is about no effect
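Inducible HEK293 T-REx D1 cells, force-coupled to calcium signalling, were plated at 4000 cells/well with tetracycline and held overnight at 30 C. After no-wash calcium dye loading, compound-evoked calcium rise over 180 s flagged agonists.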
D3 antag: qHTS of D3 Dopamine Receptor Antagonist: qHTS; D(3) dopamine receptor (Homo sapiens), P35462; D3R cells, DiscoveRx beta-arrestin luminescence, antagonist mode; hits give low values; max response, negative = inhibition, %; 360,000 tested, 2.5% active; in the data active means max response below about -50%; inconclusive means no clear call, values can overlap the other calls; further: on the % scale 0 is the no-effect control and ±100 the full control effect
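Cells plated overnight at 1500 cells/well, then exposed to library compounds with dopamine controls for 90 minutes at 37 degrees C. DiscoveRx reagent added for 30–60 minutes at room temperature; luminescence read, quantitative HTS format.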
D1 PAM: Potentiators of Human D1 Dopamine Receptor: qHTS; HEK293 TREx D1 cells, calcium flux, dopamine EC20 potentiation; AID 504651, 2011; D(1A) dopamine receptor (Homo sapiens), P21728; potentiation, % at 10 µM; 360,000 tested, 0.036% active; in the data active means potentiation above about 30%; further: 0% is about no effect
Starred values were filed as active, the others as inactive. A selection: hits, their analogues and other compounds. The true share with any hit is near 6%.

What do the screens show for `O=C(CN1C=NS(=O)(=O)c2ccc(C(F)(F)F)cc21)Nc1cccc(C(F)(F)F)c1`?
D3 ag: -6.2; D1 antagonist: 7.7; D1 agonist: 6.6; D1 PAM: -1.9

What do the screens show for `CN(c1ccc(C(=O)NCCSCc2ccc(Cl)cc2)cc1)S(=O)(=O)c1ccccc1`?
D3 ag: -9.8; D1 antagonist: -19.0; D1 agonist: 38.8*; D3 antag: -4.5; D1 PAM: 5.5

Results for COCCCNC(=S)N1CCN(c2nc(-c3ccccc3)cs2)CC1 ?
D3 ag: 4.9; D1 antagonist: -33.2*; D1 agonist: 8.5; D3 antag: 34.8; D1 PAM: -6.1

How did Cc1cccc(N2CCN(S(=O)(=O)c3cc(C(=O)Nc4ccc(Oc5ccccc5)cc4)ccc3F)CC2)c1C do in these assays?
D3 ag: 2.4; D1 antagonist: -5.9; D1 agonist: 2.7; D1 PAM: -2.4

Results for CCOC(=O)c1ccc(-n2c(CCC(=O)O)ccc2-c2ccc(Br)cc2)cc1 ?
D3 ag: 4.2; D1 antagonist: -31.4*; D1 agonist: 4.2; D1 PAM: -2.6

How did O=[N+]([O-])c1ccc(-c2nc(-c3cccs3)c(-c3cccs3)[nH]2)cc1 do in these assays?
D3 ag: -5.3; D1 antagonist: -10.5; D1 agonist: 37.8*; D3 antag: -12.9; D1 PAM: -1.8

How did O=C(NC1(C(F)(F)F)C(=O)Nc2c1c(=O)[nH]c(=O)n2-c1ccc(Cl)cc1)c1ccccc1F (configuration not stated) do in these assays?
D3 ag: -5.7; D1 antagonist: -17.3; D1 agonist: 3.7; D1 PAM: -1.1

What do the screens show for `O=C(COC(=O)CCc1nc2ccccc2c(=O)[nH]1)Nc1ccccc1Cl`?
D3 ag: 6.7; D1 antagonist: -41.1*; D1 agonist: 0.8; D3 antag: 17.8; D1 PAM: 5.4

Results for CN(C)CCNS(=O)(=O)c1ccc(N2CCc3ccccc32)c([N+](=O)[O-])c1 ?
D3 ag: -21.3; D1 antagonist: -2.8; D1 agonist: 64.5*; D3 antag: -20.0; D1 PAM: -5.0

Results for Cc1[nH]nc(C(=O)NN=Cc2ccccc2Cl)c1N=NN(C)C ?
D3 ag: -10.8; D3 antag: -80.7*

How did c1ccc(CN(CC2=NCCN2)c2ccccc2)cc1 do in these assays?
D3 ag: 0.0; D1 antagonist: 12.9; D1 agonist: 1.5; D3 antag: -17.7; D1 PAM: -1.9

How did Cc1nn(C)c(Oc2cccc(Cl)c2)c1C#N do in these assays?
D3 ag: -4.8; D1 antagonist: 1.7; D1 agonist: 0.3; D3 antag: -14.1; D1 PAM: 1.3

Results for O=C(CN1C(=O)S/C(=C\c2ccccn2)C1=O)Nc1ccccc1 ?
D3 ag: 1.9; D1 antagonist: -2.0; D1 agonist: 2.5; D3 antag: -22.4; D1 PAM: -3.9

Results for CCC(C)N1CCN(C(=O)c2cccs2)CC1 (configuration not stated) ?
D3 ag: -17.0; D3 antag: -65.1*

What do the screens show for `Cc1ccc(NC(=O)CCN2C(=O)NC3(CCCC3)C2=O)cc1S(=O)(=O)N1CCOCC1`?
D3 ag: -22.6; D1 antagonist: -92.3*; D1 agonist: 7.8; D3 antag: inconclusive; D1 PAM: -5.6

What do the screens show for `COc1ccccc1NC(=O)COC(=O)c1c[nH]c2ccccc12`?
D3 ag: -6.0; D1 antagonist: -21.9; D1 agonist: 9.2; D3 antag: -1.3; D1 PAM: -2.0

Results for COc1ncnc2c1ncn2CCCNCc1ccccn1 ?
D3 ag: -4.3; D3 antag: 0.0

How did CCN1CCCC1CNC(=O)c1cc(S(N)(=O)=O)ccc1OC (configuration not stated) do in these assays?
D3 antag: -98.5*

What do the screens show for `O=C(c1ccco1)N1CCN(C2CN(C3CCCC3)S(=O)(=O)C2)CC1` (configuration not stated)?
D3 ag: 4.9; D3 antag: 18.5

How did COc1ccc(CNCc2cc(Cl)ccc2O)cc1 do in these assays?
D3 ag: -52.3; D1 antagonist: 0.8; D1 agonist: 38.3*; D3 antag: 0.0; D1 PAM: 2.1

What do the screens show for `O=S(=O)(c1ccccc1)N(CC(O)CN1CCCC1)c1ccccc1` (configuration not stated)?
D3 ag: -16.3; D1 antagonist: -1.1; D1 agonist: 5.5; D3 antag: 3.1

What do the screens show for `COc1ccc2c(c1)CC(C(=O)NCCN1CCN(c3cccc(Cl)c3)CC1)CO2` (configuration not stated)?
D3 ag: -8.1; D1 antagonist: -47.0*; D1 agonist: 24.0; D1 PAM: -1.6

How did O=C(NNC(=S)NC(=O)C12CC3CC(CC(C3)C1)C2)c1ccncc1 do in these assays?
D3 ag: 2.4; D1 antagonist: 0.0; D1 agonist: 136.1*; D3 antag: 3.6; D1 PAM: -5.0

What do the screens show for `CCOc1ccc2[nH]c(C)cc(=O)c2c1`?
D3 ag: -2.4; D1 antagonist: 11.2; D1 agonist: 4.5; D3 antag: 4.6; D1 PAM: 8.9

What do the screens show for `Cc1ccc(NC2=NC3(CCCC3)N=C(N)N2)c(C)c1`?
D3 ag: 4.0; D1 antagonist: -37.1*; D1 agonist: 0.7; D3 antag: 12.0; D1 PAM: -4.4

How did Oc1ccccc1-c1nc(/C=C/c2ccccc2Cl)no1 do in these assays?
D3 ag: 87.8*; D1 antagonist: -0.4; D1 agonist: 4.7; D1 PAM: 0.1

Results for CC1(C)Cc2nc3sc4c(=O)n(CC(=O)NCc5ccccc5)cnc4c3cc2CO1 ?
D3 ag: 14.2; D3 antag: 16.9

How did Cc1cc(NC(=O)CSCC(=O)Nc2ccccc2OC(F)F)no1 do in these assays?
D3 ag: -2.6; D1 antagonist: 3.2; D1 agonist: 0.7; D3 antag: 3.9; D1 PAM: -0.4

How did O=C1Nc2ccc(F)cc2C12Nc1ccccc1-c1nnc(SCc3ccccc3F)nc1O2 (configuration not stated) do in these assays?
D3 ag: -28.3; D1 antagonist: -18.8; D1 agonist: 1.9; D3 antag: -51.2*; D1 PAM: -3.3

How did Cc1ccc2nc(-c3ccc(NC(=O)COc4ccc(Cl)c(C)c4)cc3)sc2c1 do in these assays?
D3 ag: 61.0*; D1 antagonist: 16.3; D1 agonist: 0.9; D1 PAM: -0.1

How did COc1ccc(CCNC(=O)Cc2c(C)c3cc4c(C)coc4cc3oc2=O)cc1OC do in these assays?
D3 ag: 1.7; D1 antagonist: 6.1; D1 agonist: 1.9; D1 PAM: -1.0
